{"source": "ChEMBL document CHEMBL4513216", "about": "“Probing the Open Global Health Chemical Diversity Library for Multistage-Active Starting Points for Next-Generation Antimalarials” (ACS Infect Dis, 2020)", "note": "In all, about 65,000 compounds went through this assay and about 2,100 (3.2%) showed an effect of 50% or more. The median lay at about -52%. What follows is part of a selection rich in strong results, with near analogues and random picks from the rest."}
{"test_system": "Plasmodium falciparum", "assay": "Screen against P. falciparum Asexual Blood Stage (ABS), at 5uM", "type": "functional, Dd2", "conditions": "tested at 5 uM", "units": {"INHIBITION": "%"}}
{"smiles": "CCCN1CCN(C(=O)c2cnc(C)nc2)[C@H]2CS(=O)(=O)C[C@H]21", "INHIBITION": -183}
{"smiles": "O=C(C1CCCCC1)N1CC2(CCNCC2)C1", "INHIBITION": -23.1}
{"smiles": "CC(C)CN1CC[C@@H]2[C@@H]1CCN2C(=O)N(C)C", "INHIBITION": -67.2}
{"smiles": "Cc1cnn(CC(C)NCC(=O)NC2CCOCC2)c1", "note": "(stereo not given)", "INHIBITION": 14.5}
{"smiles": "CC(C)N1CCC(Cn2cc(C(N)=O)cn2)CC1", "INHIBITION": -7.48}
{"smiles": "Cc1cnn(CC2CCN(CC(O)c3ccccc3Cl)CC2)c1", "note": "(stereo not given)", "INHIBITION": 78}
{"smiles": "c1cc(CO[C@@H]2CN(Cc3ccoc3)[C@@H]3CCCO[C@@H]32)ccn1", "INHIBITION": -102}
{"smiles": "O=C(CC1CCCC1)NCCNCc1cccc2c1OCCO2", "INHIBITION": 71.6}
{"smiles": "COCC(=O)N1C[C@H]2CNC[C@@]2(C(=O)NCc2c(C)noc2C)C1", "INHIBITION": -53.3}
{"smiles": "O=C1[C@H]2CN(Cc3ccccn3)C[C@H]2CN1c1ccsc1", "INHIBITION": -16.2}
{"smiles": "CC(C)CN1CCC2(CC(C(=O)NCc3cccnc3)=NO2)C1", "note": "(stereo not given)", "INHIBITION": -53.1}
{"smiles": "O=C(NCc1cccnc1)Nc1cc(C(F)(F)F)c[nH]c1=O", "INHIBITION": 79}
{"smiles": "O=C(Nc1cc(C(F)(F)F)c[nH]c1=O)C1CCCN1", "note": "(stereo not given)", "INHIBITION": -151}
{"smiles": "COCCNC1(c2ccc(Cl)cc2)CCOCC1", "INHIBITION": 65.6}
{"smiles": "CCOCCNC1(c2ccc(Cl)cc2)CCOCC1", "INHIBITION": 27.1}
{"smiles": "CCCNC1(c2ccc(Cl)cc2)CCOCC1", "INHIBITION": 67.7}
{"smiles": "CCN1CCN(c2ccc(F)cc2C(C)NCc2cscn2)CC1", "note": "(stereo not given)", "INHIBITION": 81.1}
{"smiles": "O=C(CC1CC1)N[C@@H]1CN(Cc2ccncc2)C[C@@H]2CCCO[C@@H]21", "INHIBITION": -86.8}
{"smiles": "CN(C)c1ncc2c(n1)C1(CCN(Cc3ccccc3)C1)COC2", "note": "(stereo not given)", "INHIBITION": 27.6}
{"smiles": "CCn1ccnc1CN(C)C1CCCN(CCc2ccccc2)C1", "note": "(stereo not given)", "INHIBITION": 77.1}
{"smiles": "Cc1c(CN2CCCC(C(=O)c3ccccc3)C2)cc(C#N)n1C", "note": "(stereo not given)", "INHIBITION": 44.6}
{"smiles": "CC[C@H]1CN2CC[C@H]1C[C@@H]2CNC(=O)Nc1cccc(C(F)(F)F)c1", "INHIBITION": -88.1}
{"smiles": "CN(C)CCN(C(=O)Cc1ccc2c(c1)OCCO2)C1CCN(C)CC1", "INHIBITION": -48.3}
{"smiles": "Cc1cc(C)c(CNc2ncnc3ccsc23)c(=O)[nH]1", "INHIBITION": -52}
{"smiles": "CCN1CCN(c2ccc(C(=O)NCCOC)cc2F)CC1", "INHIBITION": -56}
{"smiles": "CCOc1c(Br)cc(C2c3c(n[nH]c3C)N=C3COC(=O)C32)cc1OC", "note": "(stereo not given)", "INHIBITION": 81.1}
{"smiles": "CC(C)N1CCC2(CC1)C(=O)N(c1cccnc1)c1ccc(F)cc12", "INHIBITION": 65.4}
{"smiles": "CC(C)[C@H](CO)Nc1nccc(-c2c[nH]nc2-c2ccncc2)n1", "INHIBITION": 83.9}
{"smiles": "Cc1cc(-c2cc(S(=O)(=O)N3C[C@H](C4CC4)[C@@H](N)C3)c(C)s2)on1", "INHIBITION": 71.2}
{"smiles": "Cc1cccc(OCC2CCCN(C(=O)CN(C)C3CCNCC3)C2)c1", "note": "(stereo not given)", "INHIBITION": 73.8}
